Here are results for 13 molecules from PMC5540273 (PLoS ONE, 2017).

Test systems include PIK3C2G; PIK3CA; PIK3CB; PIK3CD; PIK3CG; PIKFYVE; PIM1; PIM2; PIM3.
Holding throughout (conditions): concentration: 1 μM,replicates: in singlicate; n = 1
Another experiment concerns T1, PIK4CB.
T1 construct: gene PI4KB

The structures appear in SMILES notation.
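Note: KINOMEscan kinase panel screen.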

As to `O=C(NCCNc1ccnc(NCc2ccc(F)cc2)n1)c1cc2ccccc2s1` [GSK1379944], the “%Inh” value is given as 0% in the experiment on PIK3C2G; 0% in the experiment on PIK3CA; 0% with PIK3CB; 0% with PIK3CD; 0% in the experiment with PIK3CG; 5% with PIK4CB. In addition, the “%Inh” value in the experiment on PIKFYVE, with PIM1, in the experiment with PIM2 and in the experiment on PIM3 was 0% in each case.

As to `Cc1cc2cn[nH]c2cc1-c1cccc2c(N)c(C(N)=O)nnc12`, the “%Inh” value in the experiment with PIK3C2G is 13%; in the experiment with PIK3CA, 0%; in the experiment on PIK3CB it was 0%; with PIK3CD, 46%; in the experiment with PIK3CG, 0%; in the experiment with PIK4CB it was 26%. In addition, the “%Inh” value in the experiment on PIKFYVE, in the experiment with PIM1, in the experiment with PIM2 and in the experiment with PIM3 was 0% each time.

As for `Cc1occc1-c1nc(N)c(OC[C@@H](N)Cc2c[nH]c3ccccc23)cc1-c1cc2c(C)n[nH]c2cn1` [GSK1660450], the “%Inh” value with PIK3C2G stood at 7%; with PIK3CA it was 0%; with PIK3CB it was 0%; in the experiment with PIK3CD it was 10%; in the experiment on PIK3CG it was 0%; in the experiment on PIK4CB, 0%. In addition, the “%Inh” value in the experiment with PIKFYVE is recorded as 0%; with PIM1 it was 97.3%; in the experiment with PIM2, 99.2%; with PIM3 it was 97.7%.

For `CCn1c(-c2nonc2N)nc2c(C#CC(C)(C)O)nc(OCCN)cc21.Cl.Cl` [GSK902056], the “%Inh” value is recorded as 0% in the experiment with PIK3C2G; 0% with PIK3CA; 0% in the experiment on PIK3CB; 5% with PIK3CD; 0% in the experiment on PIK3CG; 9% in the experiment with PIK4CB. Further, the “%Inh” value was determined as 19% in the experiment with PIKFYVE, 25% with PIM1, 0% with PIM2 and 11% with PIM3.

In the case of `Cl.Oc1cc(-c2nc(-c3ccccc3)[nH]c2-c2ccncc2)ccc1Cl` [SB-386023], the “%Inh” value is 19% in the experiment with PIK3C2G; 0% in the experiment on PIK3CA; 14% with PIK3CB; 0% in the experiment with PIK3CD; 0% in the experiment with PIK3CG; 14% in the experiment with PIK4CB. Further, the “%Inh” value with PIKFYVE is 87%; in the experiment on PIM1, 0%; in the experiment on PIM2 it was 3%; in the experiment with PIM3 it was 0%.

As to `CCN(CC)CCOc1ccc(Nc2ncc3cc(-c4c(Cl)cccc4Cl)c(=O)n(C)c3n2)cc1` [SB-601273], the “%Inh” value was determined as 11% in the experiment with PIK3C2G; 6% in the experiment with PIK3CA; 30% in the experiment with PIK3CB; 40% with PIK3CD; 21% with PIK3CG; 5% in the experiment on PIK4CB. The “%Inh” value in the experiment with PIKFYVE came out at 48%; with PIM1, 0%; in the experiment on PIM2, 0%; with PIM3, 0%.

With `COc1ccc(C[C@@H](CN)NC(=O)c2cc(Br)c(-c3ccnc4[nH]ccc34)s2)cc1.Cl.Cl` [GSK1389063], the “%Inh” value with PIK3C2G was 0%; in the experiment on PIK3CA, 0%; in the experiment with PIK3CB, 52%; with PIK3CD it was 2%; in the experiment with PIK3CG, 0%; with PIK4CB, 19%. In addition, the “%Inh” value came to 0% in the experiment with PIKFYVE, 34% with PIM1, 0% in the experiment with PIM2 and 6% in the experiment on PIM3.

`Nc1nc(Nc2ccccc2)cc(-c2ccc3c(N)n[nH]c3c2)n1` [GSK2225749]: the “%Inh” value in the experiment with PIK3C2G turned out to be 20%; in the experiment with PIK3CA it was 0%; with PIK3CB, 0%; in the experiment on PIK3CD, 22%; in the experiment with PIK3CG, 0%; in the experiment with PIK4CB, 15%. In addition, the “%Inh” value with PIKFYVE amounted to 27%; with PIM1, 12%; in the experiment on PIM2, 0%; in the experiment with PIM3 it was 0%.

In the case of `C[C@@H]1CCN(C(=O)CC#N)C[C@@H]1N(C)c1ncnc2[nH]ccc12`, the “%Inh” value in the experiment with PIK3C2G, with PIK3CA, in the experiment with PIK3CB, in the experiment with PIK3CD, in the experiment on PIK3CG and in the experiment with PIK4CB was 0% in each case. Also, the “%Inh” value in the experiment on PIKFYVE turned out to be 36%; in the experiment on PIM1, 0%; with PIM2, 0%; with PIM3, 0%.

With `Cl.Cl.NC[C@H](CC1CCCCC1)NC(=O)c1cc(Br)c(-c2ccnc3[nH]ccc23)s1` [GSK1581427], the “%Inh” value with PIK3C2G turned out to be 0%; in the experiment with PIK3CA, 0%; in the experiment with PIK3CB, 0%; in the experiment on PIK3CD, 0%; in the experiment on PIK3CG it was 0%; in the experiment on PIK4CB it was 1%. For the same molecule, the “%Inh” value in the experiment with PIKFYVE is on record as 0%; in the experiment on PIM1 it was 1%; in the experiment on PIM2, 0%; in the experiment on PIM3 it was 0%.

With `CN(C)CCOc1ccc(-c2cc(-c3c[nH]nc3-c3ccccn3)ccn2)cc1` [GW835314], the “%Inh” value in the experiment with PIK3C2G came out at 5%; in the experiment with PIK3CA, 0%; with PIK3CB, 11%; in the experiment on PIK3CD it was 2%; with PIK3CG it was 0%; with PIK4CB, 36%. The “%Inh” value in the experiment on PIKFYVE came to 0%; in the experiment with PIM1 it was 13%; with PIM2, 0%; in the experiment on PIM3, 0%.

Take `Cc1ccc(-n2nc(C(C)(C)C)cc2NC(=O)Nc2ccc(OCCN3CCOCC3)c3ccccc23)cc1` [GW839464]: the “%Inh” value in the experiment with PIK3C2G, in the experiment on PIK3CA, in the experiment with PIK3CB, with PIK3CD, in the experiment on PIK3CG and with PIK4CB was 0% in each case. In addition, the “%Inh” value in the experiment on PIKFYVE stood at 0%; in the experiment on PIM1, 0%; in the experiment on PIM2, 9%; with PIM3 it was 0%.

For the molecule `NC(=O)c1cc(-c2ccccc2)cc2c(C3CCNCC3)c[nH]c12` [GSK301362], the “%Inh” value with PIK3C2G came out at 0%; in the experiment with PIK3CA it was 0%; with PIK3CB, 0%; with PIK3CD, 6%; with PIK3CG, 2%; with PIK4CB it was 0%. Besides, the “%Inh” value was found to be 0% in the experiment with PIKFYVE, 17% with PIM1, 0% with PIM2 and 7% with PIM3.
